Assay outcomes: PubChem BioAssay, National Center for Advancing Translational Sciences (NCATS)
An excerpt weighted towards active compounds, which were near 6.9% of everything screened.
MCF10A rerep: inducers of DNA re-replication in MCF 10A breast cells | MCF 10A DNA re-replication, Hoechst nuclear intensity, 48 h | Potency, µM (series often up to 46.1 µM), without a hit: at the highest dose activity, positive = re-replication, usual class: activators | 2.9% of 350,000 active; further: potency means the concentration at half of the fitted maximal effect; % of control where 0% means no effect; nearly all actives have a fitted effect of over 50% in size
S-ASM inh: blocks human secretory acid sphingomyelinase; P17405; placental ASM, HMU-PC fluorogenic substrate, 60 min; Potency, µM (doses to about 57.5 µM), for inactives: at the top dose activity change, negative = inhibition, usual class: inhibitors; 0.006% of 340,000 active; AID 504937; further: potency means the concentration at half of the fitted maximal effect
Target sequence (P17405 47-631 limits assumed): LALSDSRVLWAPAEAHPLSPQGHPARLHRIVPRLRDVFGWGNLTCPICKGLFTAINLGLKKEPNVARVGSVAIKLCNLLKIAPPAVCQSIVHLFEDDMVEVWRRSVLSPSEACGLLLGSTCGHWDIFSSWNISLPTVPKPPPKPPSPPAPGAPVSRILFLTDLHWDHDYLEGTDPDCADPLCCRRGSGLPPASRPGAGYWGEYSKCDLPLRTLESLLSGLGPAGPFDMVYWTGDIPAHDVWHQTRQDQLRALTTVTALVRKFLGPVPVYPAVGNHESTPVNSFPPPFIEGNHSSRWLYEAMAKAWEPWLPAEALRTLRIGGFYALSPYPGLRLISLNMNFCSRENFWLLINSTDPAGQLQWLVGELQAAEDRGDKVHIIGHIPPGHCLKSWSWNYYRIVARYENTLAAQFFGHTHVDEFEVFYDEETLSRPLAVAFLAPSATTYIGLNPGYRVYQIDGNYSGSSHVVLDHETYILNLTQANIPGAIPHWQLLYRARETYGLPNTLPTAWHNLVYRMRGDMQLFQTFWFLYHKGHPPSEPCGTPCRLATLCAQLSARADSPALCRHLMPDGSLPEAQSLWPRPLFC
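HMU-PC0 cleavage (9 uM final) by human placental ASM, 60 min at 37 °C following 10 min compound exposure at RT; stopped at pH 10, fluorescence Ex 386/Em 447 nm.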
SW480 rereplic: inducers of DNA re-replication in SW480 colon cancer cells | SW480 DNA re-replication, Hoechst DNA content imaging, 48 h | 1.8% of 340,000 active | AID 624297 | Potency, µM (series often up to 46.1 µM), without a hit: at the highest dose re-replication activation, most hits filed as activators; further: potency means the concentration at half of the fitted maximal effect; % of control where 0% means no effect; nearly all actives have a fitted effect of over 55% in size
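Compounds, transferred as 23 nL by pin tool, were incubated with cells for 48 hr; DNA content per nucleus was then quantified by Hoechst staining and fluorescence plate imaging.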
Giardia killer: kills Giardia lamblia | activity change, % at 7.66 µM, hits read low | 0.15% of 340,000 active | AID 540267 | Giardia lamblia trophozoite viability; in the data active means activity change below about -80%; inconclusive means between about -30% and that limit;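 further: parasites exposed to compound for two days anaerobically before the ATP read; on the % scale 0 is the no-effect control and ±100 the full control effect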
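Media and compound were dispensed first, then trophozoites at 100 cells/well; plates sat 48 hrs at 37 deg C without oxygen before ATP luminescence reagent was added and read after 15-30 min at room temperature.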
KB-V1 cytotox: kills drug-selected multidrug resistant KB-V1 cells. Potency, µM (highest dose often 46.1 µM), actives largely listed as cytotoxic. KB-V1 MDR cells viability, CellTiter-Glo, 72 h. 3.4% of 400,000 active; further: potency means the concentration at half of the fitted maximal effect; on the % scale 0 is the no-effect control and ±100 the full control effect; nearly all actives have a fitted effect of over 60% in size
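Luminescent ATP read-out (CellTiter-Glo, 10 min) measures survival of drug-selected KB-V1 MDR cells after 72 h, 37 degrees C compound exposure. Medium: phenol-red-free DMEM, 10% FBS. Values from fitted concentration-response curves.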
KB-3-1 cytotox: KB-3-1 parental cell cytotoxicity; KB-3-1 viability, CellTiter-Glo ATP luminescence, 72 h; Potency, µM (doses to about 46.1 µM), most hits filed as cytotoxic; 1.4% of 400,000 active; further: potency means the concentration at half of the fitted maximal effect; on the % scale 0 is the no-effect control and ±100 the full control effect; nearly all actives have a fitted effect of over 60% in size
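KB-3-1 cells, DMEM (no phenol red) + 10% FBS; compound by pin transfer, 72 h, 37 °C. Readout: CellTiter-Glo luminescence after 10 min. Data normalized, curve-fitted.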
An asterisk follows results filed as active; i = inactive; u = inconclusive; x = no result given. Unless noted, the call rests on the fitted dose curve; in most records, active means well fitted curve in the direction sought with a large enough effect; inconclusive means small, poorly fitted or top-dose-only effect, or another doubt; inactive means no such curve, though single readings can be large; an effect the other way counts as inactive or inconclusive.

SMILES | MCF10A rerep | S-ASM inh | SW480 rereplic | Giardia killer | KB-V1 cytotox | KB-3-1 cytotox
Cc1ccc(C(=O)N2CC(=O)Nc3ccc(F)cc3C2c2ccccc2)cc1[N+](=O)[O-] (centres undefined) | 1% | -4% | 1% | 5 | 15µM* | i
Cc1ccc(Nc2ncc(C(=O)NCCCN3CCN(C)CC3)c3ccccc23)cc1Cl | 23µM* | 45% | u | -5 | u | i
COc1ccc2nc(NC(=O)c3cccc(OCc4c(C)noc4C)c3)sc2c1 | 19% | 58% | u | 4 | 3.7µM* | 18µM*
CCOc1ccc2c(c1)OC(c1ccc(C)cc1)(C(F)(F)F)NC2=O (centres undefined) | 1.5µM* | -5% | u | 1 | 1.3µM* | i
CCc1nc2c(OCc3ccc(Cl)cc3Cl)cccn2c1N(C=O)Cc1ccc(OC)cc1 | x | x | x | x | 18µM* | u
COCCn1c(SCC(=O)Nc2nc(C)c(Cl)cc2Cl)nc2ccccc21 | 17% | -2% | -7% | -10 | u | i
Cc1nc2ncnn2c(Nc2ccc3c(c2)OCO3)c1Cc1ccccc1 | 21% | 0% | 17% | 8 | 16µM* | u
CCOC(=O)C1=CN(Cc2ccc(OC)cc2)C=C(C(=O)OCC)C1c1cccs1 | 18µM* | i | u | u | u | i
CSc1ccc(CN2CCC(C)(Oc3cccc(C#N)c3)C2)cc1 (centres undefined) | x | x | x | x | i | i
COc1ccc(-c2nc3scc(CCNC(=O)c4cc(OC)cc(OC)c4)n3n2)cc1 | x | x | x | x | i | u
CN(CC(=O)Nc1ccc(Cl)c(S(=O)(=O)N2CCOCC2)c1)C(=O)c1ccc(C#N)cc1 | -4% | 0% | 10% | 16 | i | i
CCCS(=O)(=O)c1nc(S(=O)(=O)c2ccc(C)cc2)c(NCC(C)C)s1 | x | x | x | x | i | i
O=S(=O)(c1ccc(F)cc1)c1snnc1-c1ccccc1 | 7.3µM* | -1% | 52% | -2 | i | 13µM*
CC(=O)c1ccc(NC(=O)CSc2nc(C3CC3)nc3ccccc23)cc1 | u | 0% | -3% | 1 | i | i
CNC(=O)CSc1nnc(-c2ccncc2)n1Cc1ccccc1 | u | 6% | -3% | -13 | i | i
CCOC(=O)N1CCN(S(=O)(=O)c2ccc3c(c2)SCC(=O)N3)CC1 | 13% | 2% | 12% | -1 | i | i
Cc1ccc(S(=O)(=O)NCCC(=O)OCC(=O)N(Cc2ccccc2)C(C)(C)C)cc1 | 19% | -2% | -31% | 26 | i | i
CSc1cccc(Nc2cc(C(=O)NCCCN(C)c3ccccc3)c3ccccc3n2)c1 | x | x | x | x | i | i
CCOc1ccc2nc(/N=C/c3c(C)[nH]n(-c4ccccc4)c3=O)sc2c1 | -29% | -5% | 2.9µM* | -17 | u | u
COc1ccc(N(CC(=O)Nc2ccc(C)cc2C)S(=O)(=O)c2c(C)n[nH]c2C)cc1 | 2% | 4% | u | 9 | u | u
CCN1CCN(C(=S)c2ccc(Cl)c(Cl)c2)CC1 | 2% | -1% | -1% | -2 | 15µM* | i
Cc1ccc2nc(SCn3nnc4ccccc4c3=O)[nH]c2c1 | u | 0% | 0% | 2 | 23µM* | i
CN1C(=O)Cc2cc(S(=O)(=O)CCC(=O)Nc3ccccc3)ccc21 | x | x | x | x | i | i
COc1ccc(-c2cc(C(=O)NCC3CCCO3)c3ccccc3n2)cc1 (centres undefined) | -15% | 103% | -10% | 15 | i | i
Cc1ccc(C)c(C(=O)COC(=O)C2CCN(c3ccc(C(F)(F)F)cn3)CC2)c1 | -1% | -2% | 1% | -4 | i | i
O=C1c2ccccc2-c2onc3ccc(Oc4ccccc4)c1c23 | u | -14% | 9% | -3 | 23µM* | u
COc1ccc(C(=O)OCc2ccccc2F)cc1S(=O)(=O)N1CCCC1 | 4% | 0% | -4% | -1 | 16µM* | i
S=C(NCCCc1cnc[nH]1)NCCCN(CCc1ccc(Cl)cc1)c1ccc(Br)cn1 | x | x | x | 5 | i | i
